High-throughput results as filed in PubChem.
CRE-bla Fsk – CRE-bla signaling modulation under forskolin stimulation | CHO CRE-bla reporter (cAMP response element driving beta-lactamase), forskolin EC10, beta-lactamase ratio | Potency, µM (highest dose often 38.2 µM), for the others: at the top dose activity change, negative = inhibition, actives largely listed as activators | 2.5% of 71,000 active; active = well fitted activation curve with a large enough effect in the signal ratio, with a control signal flat, not every such curve was filed as active; inconclusive = small, poorly fitted or top-dose-only effect, or effect the other way, or a change in a side signal; the % refers to the signal ratio; also: % of control where 0% means no effect
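Modulation of forskolin-driven signalling is measured in CHO cells carrying a CRE-controlled beta-lactamase reporter. Cells are stimulated with EC10 NKH 477 in the presence of titrated compound for 3 h at 37 °C, then loaded with CCF4 for 2 h at room temperature.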
15-hLO inh – 15-hLO (ALOX15) enzyme inhibition; P16050; purified 15hLO-1, xylenol orange hydroperoxide absorbance; Potency, µM (top dose mostly 57.1 µM), for the others: at the top dose activity change, negative = inhibition, hits mostly inhibitors; 1.4% of 74,000 active; AID 887; also: % is scaled to controls: 0 for no effect and ±100 for the full control effect; nearly all actives have a fitted effect of over 55% in size
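Readout: Fe(III)-xylenol orange absorbance, 573-to-405 nm ratio as reaction progress. Enzyme 40 nM purified human 15hLO-1, substrate 50 uM arachidonic acid, 6 min RT after 15 min compound preincubation; Hepes pH 7.5 buffer with Triton X-100.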
15-hLO-2 inh – inhibitors of human 15-lipoxygenase 2 (ALOX15B) | purified 15hLO-2, xylenol orange hydroperoxide absorbance | AID 881 | 0.56% of 110,000 active | Potency, µM (doses to about 57.1 µM), for the others: at the top dose activity change, negative = inhibition, actives largely listed as inhibitors | O15296; also: % is scaled to controls: 0 for no effect and ±100 for the full control effect; nearly all actives have a fitted effect of over 60% in size
Target sequence (O15296 whole entry, looked up): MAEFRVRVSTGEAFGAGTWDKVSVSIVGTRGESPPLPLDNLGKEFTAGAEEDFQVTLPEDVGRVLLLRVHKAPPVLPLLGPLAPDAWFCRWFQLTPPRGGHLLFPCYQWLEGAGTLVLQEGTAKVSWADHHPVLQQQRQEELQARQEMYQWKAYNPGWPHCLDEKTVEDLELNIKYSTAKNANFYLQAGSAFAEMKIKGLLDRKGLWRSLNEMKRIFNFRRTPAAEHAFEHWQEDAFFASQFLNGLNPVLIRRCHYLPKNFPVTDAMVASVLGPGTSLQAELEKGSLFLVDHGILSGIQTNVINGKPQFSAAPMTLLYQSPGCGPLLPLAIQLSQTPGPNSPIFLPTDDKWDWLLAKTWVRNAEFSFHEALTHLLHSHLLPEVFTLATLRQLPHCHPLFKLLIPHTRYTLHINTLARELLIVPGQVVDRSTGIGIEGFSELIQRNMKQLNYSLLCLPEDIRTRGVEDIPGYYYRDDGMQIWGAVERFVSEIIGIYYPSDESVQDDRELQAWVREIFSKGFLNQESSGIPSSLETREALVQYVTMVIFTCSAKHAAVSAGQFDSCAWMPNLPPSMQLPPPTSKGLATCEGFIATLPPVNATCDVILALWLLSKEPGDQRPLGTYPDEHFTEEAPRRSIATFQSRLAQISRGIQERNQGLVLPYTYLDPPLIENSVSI
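Screening format was qHTS against 50 nM purified 15hLO-2 in Hepes pH 7.5 with detergent. Activity follows hydroperoxide formation from 45 uM arachidonic acid, measured as 573:405 nm absorbance ratio of the ferric-xylenol orange complex.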
ERK AVP inh – blocks ERK signaling stimulated by vasopressin | AID 995 | HEK293-V1b, vasopressin-stimulated pERK AlphaScreen | 0.99% of 72,000 active | Potency, µM (top dose mostly 57.5 µM), for the others: top-dose activity, negative = inhibition, usual class: inhibitors; also: % is scaled to controls: 0 for no effect and ±100 for the full control effect; nearly all actives have a fitted effect of over 55% in size
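HEK293 cells stably expressing V1b receptor, seeded overnight in 1% FBS, were treated with compounds for 30 min at 37C, then stimulated 5 min with 25 nM vasopressin; phospho-ERK read by AlphaScreen SureFire after lysis.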
* hit, by the source's call; ? = inconclusive; · = no result given; ! = not confirmed by another sample; [ ] = dose if it differs, or a comment. This is a sample that favours compounds with a hit; in the whole collection about 3.2% have one here. Unless noted, calls follow the shape of the dose curve; as a rule, active = well fitted inhibition curve with a large enough effect; inconclusive = small, poorly fitted or top-dose-only effect; inactive = no such curve, though single readings can be large or run the other way. Potency is read from the fitted curve at half-maximal effect.

SMILES	CRE-bla Fsk	15-hLO inh	15-hLO-2 inh	ERK AVP inh
CC#C[C@@]1(O)CC[C@@H]2[C@@H]3CCC4=CC(=O)CCC4=C3[C@@H](c3ccc(N(C)C)cc3)C[C@]21C	11%	·	·	·
c1ccc2c(c1)CCN(c1nc3ccccc3n3cnnc13)C2	0.4µM*	-25%	-6%	-15%
COc1ccc(N2CSC3=C(C#N)C(c4cccc(OC)c4OC)CC(=O)N3C2)cc1 (configuration not stated)	4µM*	?	13µM*	-22%
Cc1ccnc(SCC(=O)Nc2oc(-c3ccccc3)c(-c3ccccc3)c2C#N)n1	10µM*	-24%	-4%	-19%
COc1ccc2[nH]cc(CCNc3ncncc3-c3ccccc3Cl)c2c1	11%	-26%	13%	?
S=C(NCCc1ccccc1)Nc1ccc(Cl)cc1Cl	·	·	25µM*	·
CCOC(=O)C1=C[C@@]2(CC)CCCN3CCc4c(n1c1ccccc41)C32 (some centres not stated)	·	-7%	13%	6%
CC1Cc2nc(SCC(N)=O)n(Cc3ccccc3)c(=O)c2S1 (configuration not stated)	4%	5%	·	·
O=S(=O)(c1ccccc1)N1CCC2(CCN(Cc3ccccc3)CC2)CC1	-14%	-2%	1%	-7%
COc1ccc(C(=O)N2CCC3(CCN(Cc4ccncc4)CC3)CC2)cc1	-3%	12%	4%	0%
COc1ccc(-c2nnc(SCC(=O)Nc3ncc(C)s3)n2-c2ccccc2)cc1OC	5µM*	5%	-4%	-30%
CCC1CCCCN1CC(=O)Nc1cc(C)nn1-c1nc(C)cc(C)n1 (configuration not stated)	2.5µM*	10%	37%	1%
CN(C)CCNCCN	-5%[7.6 µM]	3%[11.4 µM]	-7%[11.4 µM]	2%[11.5 µM]
O=C(CCN1CCOCC1)Nc1ccc(F)cc1F	?	-2%[11.4 µM]	-5%[11.4 µM]	0%[11.5 µM]
COc1cccc(-c2cc(NCc3cccc(C)c3)ncn2)c1	5µM*	-12%	26%	?
COC(=O)c1cccc(Oc2nc3c(c(=O)n(C)c(=O)n3C)n2C(C)C)c1	2.5µM*	13%	2%	·
COC(=O)C/C=C\[C@@H](C)[C@@H](/C=N\OC[C@@H](O)[C@H]1O[C@H]2OC(C)(C)O[C@H]2[C@@H]1O)OC	·	3%[11.4 µM]	·	0%[11.5 µM]
COc1ccccc1NC(=S)NCCc1ccccc1	·	·	-18%	·
c1ccc(Cn2nnc3c(N4CCCC4)ncnc32)cc1	10µM*	3%	-5%	-18%
N=C(N)SC(c1ccccc1)c1ccccc1	0%[7.6 µM]	5%[11.4 µM]	13%[11.4 µM]	?
Cc1cc(C)nc(SC2=CS(=O)(=O)c3ccccc32)n1	-10%	14%	1%	-3%
Cn1c(=O)n2n(c1=O)[C@H]1[C@H](O)[C@H]3O[C@@H]3/C(=N/OC[C@@H](O)COCc3ccco3)[C@@H]1CC2	·	1%[11.4 µM]	·	8%[11.5 µM]
CCOC(=O)c1ccc(Nc2cc(C)nc(-c3ccccc3O)n2)cc1	·	?	9%	·
O=c1c(-c2cc(F)cc(F)c2)nc2cnc(N3CCNCC3)nc2n1CCc1ccccc1	?	-9%	42%	-4%
O=C1CCC[C@H]2OC12[C@@H](O)CCc1ccccc1 (some centres not stated)	·	2%[11.4 µM]	·	7%[11.5 µM]
SMILES	CRE-bla Fsk	15-hLO inh	15-hLO-2 inh	ERK AVP inh
O=c1c(CCc2ccccc2)nc2cnc(N3CCOCC3)nc2n1-c1ccccc1	7.9µM*	4%	-4%	16%
CC[C@H](C)C(=O)O[C@@H]1CCC=C2C=C[C@H](C)[C@@H](CC[C@H]3C[C@@H](O)CC(=O)O3)[C@H]21	3%	·	·	·
CC(=O)OC[C@@H]1O[C@@H](O/N=C2/C[C@@H](O)[C@@H](O)[C@@H]3[C@H]4C(=O)N(c5ccc(F)cc5F)C(=O)[C@@H]4CC[C@H]23)[C@H](OC(C)=O)[C@H](OC(C)=O)[C@@H]1OC(C)=O	·	3%[11.4 µM]	·	7%[11.5 µM]
Cc1ccc2oc(NC(=O)N3CCOCC3)cc(=O)c2c1	0.32µM*	-6%	-13%	-14%
CC1Cc2nc(SCC(=O)Nc3nccs3)n(Cc3ccccc3)c(=O)c2S1 (configuration not stated)	13µM*	-2%	·	·
CCOC(=O)CCN1C(=O)[C@H]2[C@H]3[C@H](O)[C@H](O)C/C(=N/OCC(C)C)[C@@H]3CC[C@@H]2C1=O	·	3%[11.4 µM]	·	2%[11.5 µM]
O=C(c1cc2n(n1)C(C(F)(F)F)CC(c1ccco1)N2)N1CCc2ccccc2C1 (configuration not stated)	?	-21%	-12%	25µM*
COc1cc2c(cc1OC)C(=O)Cc1ccc3c(c1CN(C)CC2)OCO3	?	5%[25.6 µM]	3%	-2%
Cc1ccc(-c2cc(C(=O)NC3=NCCS3)c3cc(Br)ccc3n2)o1	?	13µM*	?	-27%
CS(=O)(=O)Nc1cccc(-c2nc(N3CCNCC3)c3ccccc3n2)c1	13µM*	-6%	45%	3%
Cc1nn(-c2ccccc2)c2sc(C(=O)n3cccn3)cc12	?	3%	-3%	-11%
COc1ccc(CNc2oc(-c3cccc4ccccc34)nc2C#N)cc1	10µM*	-20%	·	22%
Cc1nc(N2CCOCC2)c2nc(-c3ccccc3)n(CCN3CCCCC3)c2n1	3%	8%	25%	-6%
COC(=O)c1ccc(O)cc1	·	·	-6%[0.0915 µM]	·
CC(=O)C(Sc1nc(N2CCOCC2)nc(N2CCOCC2)n1)C(=O)Nc1ccccc1 (configuration not stated)	?	16µM*	1%	-20%
c1ccc2c(N3CCOCC3)nc(-c3ccoc3)nc2c1	5µM*	0%	8%	-67%
CN(C)c1nc(-c2cccc(NS(C)(=O)=O)c2)nc2ccccc12	13µM*	-2%	4%	-12%
CCCCc1ccc2nc(NC(=O)OC)[nH]c2c1	0.25µM*	0%[25.6 µM]	13%[25.6 µM]	20%[25.7 µM]
O=c1c2ccccc2sn1-c1cc(S(=O)(=O)N2CCOCC2)ccc1N1CCOCC1	7%	16µM*	0.5µM*	?
Cc1cccc(CNc2cc(-c3ccccc3C)ncn2)c1	?	?	37%	10µM*
CC(=O)c1ccc(N(C)C)cc1	·	·	1%	·
CCCC(=O)Nc1cc(-c2nn(C)c(=O)c3ccccc23)ccc1N1CCCCC1	2µM*	9%	·	?
COc1cccc(C2=NC(C)(C)NC(c3ccccc3O)C2)c1 (configuration not stated)	-26%	32µM*	-1%	-1%
O=C(Nc1ccc2c(c1)Cc1ccccc1-2)[C@@H]1[C@H](C(=O)O)[C@]2(Cl)C(Cl)=C(Cl)[C@@]1(Cl)C2(Cl)Cl	-7%[7.6 µM]	?	-18%[11.4 µM]	10%[11.5 µM]
CC1CCCCN1Cc1nc2c(c(=O)n(C)c(=O)n2C)n1Cc1c(F)cccc1Cl (configuration not stated)	?	25µM*	·	·
SMILES	CRE-bla Fsk	15-hLO inh	15-hLO-2 inh	ERK AVP inh
Cc1nc(N2CCC(C(N)=O)CC2)c2nnn(Cc3ccccc3)c2n1	5%	-26%	1%	-24%
COc1cc(Cn2c(N)c(C#N)c3nc4ccccc4nc32)cc(OC)c1	13µM*	?	1%	-23%
COC(=O)C1=C(C)N(Cc2ccccc2)[C@]23O[C@](C(=O)OC)(C(=O)N2C1c1ccccc1)C1CCOC(=O)C13 (some centres not stated)	·	2%[11.4 µM]	·	28%[11.5 µM]
Cc1ccc(CNc2oc(-c3ccco3)nc2C#N)cc1	10µM*	-12%	·	-25%
O=C1N/C(=N/Nc2ccccc2)S/C1=C\c1ccccc1	·	·	3.2µM*	·
Clc1ccc(/C=C\c2nc(Cl)c(-c3ccc(Cl)cc3)c(Cl)n2)cc1	-4%[7.6 µM]	7%[11.4 µM]	-16%[11.4 µM]	30%[11.5 µM]
COc1ccc(-c2n[nH]c(C)c2-c2ccc(Cl)cc2)c(O)c1OC	?	-21%	39%	25µM*
